Screening results: PubChem, National Center for Advancing Translational Sciences (NCATS)
hNpr1 antagonist – blocks ANP-stimulated signaling of human Npr1 receptor | P16066 | 76,000 compounds, 1.6% hits | AID 1347048 | Potency, µM (top dose mostly 46.3 µM), without a hit: at the top dose activity change, negative = inhibition, hits mostly inhibitors | HEK293 hNpr1 GloSensor cGMP, ANP-stimulated luminescence; calls by dose curve; further: nearly all actives have a fitted effect of over 60% in size
Target sequence (P16066 whole entry, looked up): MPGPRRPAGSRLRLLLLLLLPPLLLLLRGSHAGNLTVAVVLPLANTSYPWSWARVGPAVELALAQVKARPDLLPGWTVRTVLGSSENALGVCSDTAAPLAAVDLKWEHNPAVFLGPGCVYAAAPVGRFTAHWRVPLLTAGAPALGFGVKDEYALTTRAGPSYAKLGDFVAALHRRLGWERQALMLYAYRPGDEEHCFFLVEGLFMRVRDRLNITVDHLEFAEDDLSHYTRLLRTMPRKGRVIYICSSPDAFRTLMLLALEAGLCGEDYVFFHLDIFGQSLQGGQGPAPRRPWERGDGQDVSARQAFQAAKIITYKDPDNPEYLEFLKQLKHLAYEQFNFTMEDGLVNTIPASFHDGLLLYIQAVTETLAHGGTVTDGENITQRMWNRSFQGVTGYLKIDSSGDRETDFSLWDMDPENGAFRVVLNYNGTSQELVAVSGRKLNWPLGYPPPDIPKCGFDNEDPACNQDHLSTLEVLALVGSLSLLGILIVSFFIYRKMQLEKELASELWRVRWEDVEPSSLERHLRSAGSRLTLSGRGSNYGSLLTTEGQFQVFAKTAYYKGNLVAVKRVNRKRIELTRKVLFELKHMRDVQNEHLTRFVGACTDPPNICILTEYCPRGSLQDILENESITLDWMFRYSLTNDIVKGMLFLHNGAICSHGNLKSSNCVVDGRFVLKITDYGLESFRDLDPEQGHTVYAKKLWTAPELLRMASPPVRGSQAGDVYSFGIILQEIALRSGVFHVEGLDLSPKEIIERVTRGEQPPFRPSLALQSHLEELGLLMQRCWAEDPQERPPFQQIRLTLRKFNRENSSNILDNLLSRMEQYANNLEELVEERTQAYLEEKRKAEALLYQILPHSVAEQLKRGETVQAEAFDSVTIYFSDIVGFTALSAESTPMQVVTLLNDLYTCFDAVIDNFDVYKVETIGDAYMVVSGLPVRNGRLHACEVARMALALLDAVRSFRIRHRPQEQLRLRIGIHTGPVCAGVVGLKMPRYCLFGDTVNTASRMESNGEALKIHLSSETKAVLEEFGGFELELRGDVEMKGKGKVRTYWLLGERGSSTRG
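Compound pre-incubated 30 min at room temperature on GloSensor-loaded HEK293 cells stably carrying hNpr1 and the pGS-40F cGMP biosensor. Stimulation uses hNppA at 0.1 nM final; luminescence is taken at baseline and 20 min post-agonist.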
GPT2 inhibitor – inhibitors of human GPT2 alanine aminotransferase; Q8TD30; Recombinant GPT2, coupled pyruvate oxidase/HRP Amplex Red fluorescence; Potency, µM (highest dose often 57.7 µM), without a hit: top-dose activity change, negative = inhibition, most hits filed as inhibitors; 100,000 compounds, 0.25% hits; AID 1671188; further: nearly all actives have a fitted effect of over 60% in size
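GPT2 10ng/uL, a-KG 250uM, L-Ala 2mM, HEPES pH7.5 + 0.0001% Tween; 30 min RT. Then Amplex mix (PO/HRP/ThPP), 30 min RT dark, fluorescence. AOA 50uM used as positive control.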
HEK293 tox – kills HEK 293 cells; Potency, µM (series often up to 115 µM), for inactives: top-dose activity change, negative = cytotoxicity, hits mostly inhibitors; 94,000 compounds, 6.6% hits; AID 1345083; HEK 293 viability, ATP luminescence (CellTiter-Glo), 48-72 h; further: nearly all actives have a fitted effect of over 60% in size
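HEK 293 cells seeded at 250 cells/well were exposed to compound for 48 or 72 hr at 37 degree Celsius. Viability taken as ATP content by CellTiter-Glo luminescence.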
3T3 cytotox – NIH 3T3 cell cytotoxicity | NIH 3T3 viability, CellTiter-Glo ATP luminescence, 48-72 h | 94,000 compounds, 4.3% hits | AID 1345082 | Potency, µM (series often up to 96.7 µM), for inactives: at the highest dose activity change, negative = cytotoxicity, usual class: inhibitors; further: nearly all actives have a fitted effect of over 55% in size
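Viability of NIH 3T3 cells after 48 or 72 hr compound treatment at 37 °C was assessed by CellTiter-Glo, with luminescence imaged following a 10 min room-temperature step.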
Luciferase inh – blocks purified firefly luciferase enzyme activity; P08659; purified P. pyralis luciferase, luminescence, biochemical; Potency, µM (series often up to 115 µM), most hits filed as inhibitors; 76,000 compounds, 2.5% hits; AID 1347043; further: nearly all actives have a fitted effect of over 65% in size
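Purified 10nM P. pyralis luciferase with 10uM D-luciferin and 10uM ATP in 50mM Tris acetate pH 7.5, 10mM Mg acetate, 0.01% Tween-20, 0.05% BSA. qHTS titration; luminescence read by CCD imager.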
* hit, by the source's call; i = inactive; u = inconclusive; x = no result given; [ ] = remark or other dose. Shown are actives, neighbours in structure and some others; about 10% of the full set was active somewhere. Unless noted, the call rests on the fitted dose curve; in most records, active means well fitted curve in the direction sought with a large enough effect; inconclusive means small, poorly fitted or top-dose-only effect, or another doubt; inactive means no such curve, though single readings can be large; an effect the other way counts as inactive or inconclusive. On the % scale 0 is the no-effect control and ±100 the full control effect; potency means the concentration at half of the fitted maximal effect.

SMILES	hNpr1 antagonist	GPT2 inhibitor	HEK293 tox	3T3 cytotox	Luciferase inh
Cc1ccccc1N1CCN(C(=O)c2cc3c(s2)CCN(C(=O)c2ccccc2)C3)CC1	-2%	0%	-7%	i	i
O=C1c2cnc(-c3ccc(F)cc3F)nc2OCCN1Cc1ccc(F)cc1F	5%[70.6 µM]	-11%[88.5 µM]	u	-2%[138 µM]	i
COc1ccc(-c2cc(N3CCCC(NC(=O)c4cccc(C)c4)C3)n[nH]2)cc1 (stereo unspecified)	-16%	u	45µM*	u	10µM*
Oc1ccccc1CN1CCOC[C@H]1c1ncc(-c2cccc(Cl)c2)[nH]1	-18%[70.6 µM]	-4%[88.5 µM]	89µM*	u	i
COC(=O)c1cccc(NC(=S)N[C@H]2CO[C@H]3[C@@H]2OC[C@@H]3n2cc(CC3CCCCC3)nn2)c1	u	0%	40µM*	u	i
CCc1ccc(S(=O)(=O)N2CCC(OC3CCN(Cc4ccccc4)CC3)CC2)cc1	-1%	i	u	35µM*	i
O=C(Cc1cccc(Cl)c1)NC1CCN(Cc2ccc(-c3ccsc3)cc2)C1 (stereo unspecified)	x	x	u	8.9µM*	x
CN(C)c1cccc(C(=O)NCC2CCN(c3cc(-c4ccc(Cl)cc4)[nH]n3)CC2)c1	-27%	u	u	40µM*	u
COc1cccc(-c2cc(C(=O)NCCOc3ccccc3)[nH]n2)c1	-19%	-3%	u	u	i
COc1ccc(-c2cc(N3CCC(NC(=O)c4ccccc4)CC3)n[nH]2)cc1	-17%	-10%	u	u	i
Cc1[nH]cnc1CN1CCCC(C(=O)Nc2ccc(-c3cccc(F)c3)cc2)C1 (stereo unspecified)	6%	i	25µM*	u	i
Cc1nn(-c2ccc(C(C)(C)C)cc2)c(C)c1[C@@H]1C=C[C@@H](NC(=O)NCc2ccccc2)C1	18µM*	3%[88.5 µM]	28µM*	u	u
COc1ccccc1C(=O)NC[C@H]1Cn2c(-c3ccc(Cl)cc3)cnc2CO1	u	-3%[88.5 µM]	13µM*	10µM*	i
CCNC(=O)N1CCCC(c2noc(COc3ccccc3)n2)C1 (stereo unspecified)	-25%	i	-11%	-28%	32µM*
COc1ccc(Nc2ccnc(N3CCC(N[S+](=O)([O-])c4cccc(C(F)(F)F)c4)CC3)n2)cc1	x	i	22µM*	18µM*	x
CC(=O)N1CCN(C(=O)c2ccc3nc(-c4ccccn4)oc3c2)CC1	x	i	i	-11%	x
CC(C)c1nc2c(c(-c3ccc(Cl)cc3)n1)CCN([S+](=O)([O-])c1ccccc1)CC2	x	i	u	-21%	x
Cc1ccccc1Cc1c(C)nc2c(C(=O)NCCc3noc(-c4ccncc4)n3)cnn2c1C	4%	i	45µM*	u	i
CCOc1ccc(NC(=O)c2ccc3c(c2)N(CC)C2CCCCN2C3=O)cc1 (stereo unspecified)	-9%	0%	32µM*	22µM*	i
O=C(NCc1ccc(F)cc1)C1CCCN(Cc2cccc(-c3ccsc3)c2)C1 (stereo unspecified)	x	i	u	u	x
COc1ccc2cc(C3CN(C(=O)c4ccc(C)cc4OC)CCO3)ccc2c1 (stereo unspecified)	u	-12%[11.5 µM]	22µM*	45µM*	22µM*
COc1cccc(CN2Cc3cc(NC(=O)c4cccc(OC)c4)ccc3OCC2=O)c1	-15%	0%	25µM*	u	u
COc1ccc(CCC(=O)N2CCC(Cc3nc(C4CCOCC4)no3)CC2)cc1	6%	i	u	-25%	i
O=c1cc(N2CCOCC2)oc2c(Nc3ccccn3)nccc12	5%[70.6 µM]	-1%[88.5 µM]	-21%[172 µM]	u	i
Cc1ccc(-c2noc([C@@H]3CCCN3C(=O)c3cnccn3)n2)cc1	-9%	2%	-6%	-22%	i
SMILES	hNpr1 antagonist	GPT2 inhibitor	HEK293 tox	3T3 cytotox	Luciferase inh
CN(Cc1cccc(N2CCN(C(=O)OC(C)(C)C)CC2)c1F)[S+](C)(=O)[O-]	x	x	79µM*	u	x
Cc1ccc(NC(=O)Nc2ccc(C)n(CC(=O)Nc3ccc4c(c3)OCO4)c2=O)cc1	-17%	i	-29%	-29%	u
O=C(O)CCC(=O)N1Cc2ccccc2CC2(CCCN2Cc2ccccc2)C1 (stereo unspecified)	x	i	-2%	-6%	x
COc1ncc(-c2cc(C(=O)NCc3c(C)cc(C)[nH]c3=O)c3c(c2)N(C(C)C)CCO3)cn1	4%	i	u	-30%	i
O=C(O)c1ccnc(-c2ccnc(NCCCN3CCCC3=O)n2)c1	4%	i	i	-11%	u
Cc1cccc(CC(=O)N2CCC(Cc3nc(-c4ccccc4)no3)CC2)c1	-26%	i	u	u	i
COc1ccc(-c2cc(N3CCC(NC(=O)c4ccc(OC)c(F)c4)CC3)n[nH]2)cc1	-11%	i	-13%	-16%	i
c1ccc2cc(-c3noc([C@@H]4Cc5nc[nH]c5CN4CC4CCCCC4)n3)ccc2c1	-17%[70.6 µM]	3%[88.5 µM]	71µM*	50µM*	u
COc1ccccc1-c1nc(C(=O)NCc2ccc3c(c2)OCO3)n2ccccc12	0%	-1%	-8%	u	i
c1cc(-c2cc(-c3ccc4cn[nH]c4c3)cn3cncc23)ccn1	-2%[70.6 µM]	-7%[88.5 µM]	63µM*	18µM*	i
O=C(NCc1ccc(F)cc1)c1cn2cc(-c3ccccc3)sc2n1	x	-14%[88.5 µM]	79µM*	u	x
COc1ccccc1C(=O)NCCNC(=O)c1cccc(-c2cc(F)ccc2OC)c1	x	-1%	u	u	x
O=C(c1ccc(F)cc1)N1CCCN(c2cc(-c3ccc(F)cc3)[nH]n2)CC1	-1%	-1%	u	-24%	i
Cc1cccc(-c2nocc2CCC(=O)O)c1	0%	i	-2%	-8%	u
COCCOCc1nc(C2CCN(C(=O)CC3CCCCC3)C2)no1 (stereo unspecified)	x	5%	-10%	-14%	x
COc1cccc(-c2cn3cc(C(=O)NCC4CCCCC4)nc3s2)c1	x	-7%	22µM*	u	x
CCC(NC(=O)c1ccc2nc(-c3ccc(F)cc3)cn2c1)c1ncc(C)[nH]1 (stereo unspecified)	-6%	i	u	u	7.9µM*
COc1ccc(C(=O)NC[C@H]2Cn3c(-c4ccc(Cl)cc4)cnc3CO2)cc1	u	i	100µM*	u	u
CC1=C[C@@H](CNC(=O)c2cccnc2)[C@H](C(C)C)C[C@H]1Cc1nc2ccc(F)cc2[nH]1	-4%[70.6 µM]	i	u	u	i
Cc1c(CN2C[C@@H](CN(C)CCO)[C@@H](CO)C2)[nH]c2c(Cl)cccc12	4%	-4%	45µM*	79µM*	i
